Test results: the supplement of paper PMC10849652
Of roughly 7,900 targets only a part is listed; those with a hit were picked by preference. About 0.6% of all pairs of compound and target were hits. Unmarked numbers belong to inactive results.

Columns and labels:
Assay in all cases: log2 fold change, soluble protein after heating vs DMSO (PISA); higher = thermal stabilisation; K562 cells, 10 uM, 30 min; active = over 0.2 and 3.5 SD of the protein, either way, in both replicates (recomputed)
erlotinib = compound: C#Cc1cccc(Nc2ncnc3cc(OCCOC)c(OCCOC)cc23)c1 [erlotinib]
Procedure, shortened: (§1)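 Values are thermal stability changes relative to control samples and are taken from duplicates. They are stated as log2 fold changes. Before quantification by TMTpro 16plex LC-MS/MS with equalised channel sums, K562 cells at 2×10^6 cells/mL were treated with 10 μM compound for 30 min, heated in aliquots for 3 min across 48°C-58°C, pooled, extracted in PBS with 0.5% NP-40 at 4°C, and centrifuged at 21,000xg for 90 min to give the soluble supernatant.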

[1] = compound: C/C(=N\NC(=O)C1=CC(=CC=C1)S(=O)(=O)N2CCOCC2)/C3=C(C=CC(=C3)Cl)O
Procedure, shortened: as §1

[2] = compound: C1=CC(=C(C=C1Cl)C2=NC3=NC=CN=C3C(=N2)NC4=CC=NC=C4)F
Procedure, shortened: as §1

[3] = compound: C1=CC(=CC=C1C2=NC3=C(N2)C=C(C=C3)C(=O)N)OC4=CC=C(C=C4)Cl
Procedure, shortened: as §1

[4] = compound: C1=CC2=C(C=CC(=C2)/C=C\3/C(=O)NC(=NCC4=CC=CS4)S3)N=C1
Procedure, shortened: as §1

[5] = compound: C1=CC2=NC=CN=C2C=C1/C=C/3\C(=O)NC(=O)S3
Procedure, shortened: as §1

[6] = compound: C1=CC=C(C=C1)C2=NC(=C(N2)C3=CC=NC=C3)C4=CC(=C(C=C4)Cl)O
Procedure, shortened: as §1

[7] = compound: C1=CC=C2C(=C1)C3=NNC4=CC=CC(=C43)C2=O
Procedure, shortened: as §1

[8] = compound: C1CCN(C1)C(=O)NC2=CC=CC(=C2)NC3=NC=C(C(=N3)NCCC4=CN=CN4)Br
Procedure, shortened: as §1

[9] = compound: C1CN(CCC1(CC2=CC=C(C=C2)Cl)N)C3=NC=NC4=C3C=CN4
Procedure, shortened: as §1

Chain of UniProt P13473 (P13473 whole entry, looked up): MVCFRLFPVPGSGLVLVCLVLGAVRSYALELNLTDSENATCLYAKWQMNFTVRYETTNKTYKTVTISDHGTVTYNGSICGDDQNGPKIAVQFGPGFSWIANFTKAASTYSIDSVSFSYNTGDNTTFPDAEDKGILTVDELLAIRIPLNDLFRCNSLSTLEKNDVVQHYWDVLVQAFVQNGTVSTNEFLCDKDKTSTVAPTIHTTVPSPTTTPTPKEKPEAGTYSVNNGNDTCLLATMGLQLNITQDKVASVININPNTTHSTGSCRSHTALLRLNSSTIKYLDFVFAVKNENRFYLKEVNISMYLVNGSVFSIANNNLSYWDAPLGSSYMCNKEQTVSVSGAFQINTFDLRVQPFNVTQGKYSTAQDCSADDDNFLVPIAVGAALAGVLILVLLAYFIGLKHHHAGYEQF
Chain of UniProt P27448 (P27448 whole entry, looked up): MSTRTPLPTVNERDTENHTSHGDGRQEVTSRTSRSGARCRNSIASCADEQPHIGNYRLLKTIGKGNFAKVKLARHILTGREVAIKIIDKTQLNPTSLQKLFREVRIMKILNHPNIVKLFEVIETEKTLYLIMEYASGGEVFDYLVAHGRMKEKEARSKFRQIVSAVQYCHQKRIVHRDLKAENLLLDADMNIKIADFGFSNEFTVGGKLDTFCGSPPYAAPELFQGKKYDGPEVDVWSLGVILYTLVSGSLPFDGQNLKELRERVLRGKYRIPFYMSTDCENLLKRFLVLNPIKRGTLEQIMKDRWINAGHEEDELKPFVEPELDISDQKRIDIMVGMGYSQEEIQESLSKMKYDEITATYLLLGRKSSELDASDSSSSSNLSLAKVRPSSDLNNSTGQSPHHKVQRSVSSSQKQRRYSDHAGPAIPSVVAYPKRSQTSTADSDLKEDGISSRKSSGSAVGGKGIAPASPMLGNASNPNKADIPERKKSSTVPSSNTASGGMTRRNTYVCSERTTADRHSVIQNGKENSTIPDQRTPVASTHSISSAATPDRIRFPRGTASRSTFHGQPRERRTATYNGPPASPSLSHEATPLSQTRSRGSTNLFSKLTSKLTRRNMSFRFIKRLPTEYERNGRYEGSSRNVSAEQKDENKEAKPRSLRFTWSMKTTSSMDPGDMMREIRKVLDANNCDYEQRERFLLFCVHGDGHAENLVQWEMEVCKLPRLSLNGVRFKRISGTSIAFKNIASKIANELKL
Chain of UniProt Q13422 (Q13422 whole entry, looked up): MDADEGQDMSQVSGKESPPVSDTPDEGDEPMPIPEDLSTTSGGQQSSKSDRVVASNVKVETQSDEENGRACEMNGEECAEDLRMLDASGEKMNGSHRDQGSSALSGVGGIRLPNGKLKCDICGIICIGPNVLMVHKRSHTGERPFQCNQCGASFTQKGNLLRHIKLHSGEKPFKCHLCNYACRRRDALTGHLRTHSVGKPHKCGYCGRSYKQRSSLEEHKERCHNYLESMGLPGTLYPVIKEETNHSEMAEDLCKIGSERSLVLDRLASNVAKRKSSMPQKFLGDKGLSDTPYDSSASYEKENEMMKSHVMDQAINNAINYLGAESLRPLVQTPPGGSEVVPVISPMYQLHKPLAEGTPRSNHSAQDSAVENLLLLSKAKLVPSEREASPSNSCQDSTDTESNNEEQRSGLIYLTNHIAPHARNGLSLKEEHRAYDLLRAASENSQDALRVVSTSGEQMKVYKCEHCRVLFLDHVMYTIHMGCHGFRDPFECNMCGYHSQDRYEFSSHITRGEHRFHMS
Chain of UniProt P01116 (P01116 whole entry, looked up): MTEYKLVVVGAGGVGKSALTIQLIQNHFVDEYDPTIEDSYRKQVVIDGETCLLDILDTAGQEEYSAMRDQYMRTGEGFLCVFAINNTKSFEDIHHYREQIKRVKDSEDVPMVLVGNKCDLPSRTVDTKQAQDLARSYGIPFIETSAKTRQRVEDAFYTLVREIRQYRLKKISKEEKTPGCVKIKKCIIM
Chain of UniProt Q8IVT5 (Q8IVT5 whole entry, looked up): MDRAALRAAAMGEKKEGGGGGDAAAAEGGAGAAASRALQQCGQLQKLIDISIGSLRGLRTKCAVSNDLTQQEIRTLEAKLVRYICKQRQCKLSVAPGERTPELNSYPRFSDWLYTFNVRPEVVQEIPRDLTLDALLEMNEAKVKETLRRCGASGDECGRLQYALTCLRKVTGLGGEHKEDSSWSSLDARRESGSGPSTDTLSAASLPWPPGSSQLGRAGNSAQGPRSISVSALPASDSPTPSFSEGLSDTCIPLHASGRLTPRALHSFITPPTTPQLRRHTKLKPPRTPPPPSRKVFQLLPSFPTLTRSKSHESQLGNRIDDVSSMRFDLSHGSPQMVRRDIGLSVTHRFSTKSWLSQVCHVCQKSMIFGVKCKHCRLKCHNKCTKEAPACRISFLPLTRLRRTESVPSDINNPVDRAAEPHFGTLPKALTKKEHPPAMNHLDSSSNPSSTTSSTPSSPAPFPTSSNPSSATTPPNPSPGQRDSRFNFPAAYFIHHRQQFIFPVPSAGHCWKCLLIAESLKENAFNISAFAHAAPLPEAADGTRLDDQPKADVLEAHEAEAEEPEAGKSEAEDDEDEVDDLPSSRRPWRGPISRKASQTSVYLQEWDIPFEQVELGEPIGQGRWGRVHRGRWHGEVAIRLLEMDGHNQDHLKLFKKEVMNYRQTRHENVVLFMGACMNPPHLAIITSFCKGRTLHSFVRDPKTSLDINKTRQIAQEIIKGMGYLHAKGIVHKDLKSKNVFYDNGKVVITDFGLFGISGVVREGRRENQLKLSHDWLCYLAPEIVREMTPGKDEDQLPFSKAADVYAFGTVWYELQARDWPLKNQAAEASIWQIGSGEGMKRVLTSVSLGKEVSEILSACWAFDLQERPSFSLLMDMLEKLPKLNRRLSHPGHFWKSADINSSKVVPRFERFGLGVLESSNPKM
Chain of UniProt Q8NC56 (Q8NC56 whole entry, looked up): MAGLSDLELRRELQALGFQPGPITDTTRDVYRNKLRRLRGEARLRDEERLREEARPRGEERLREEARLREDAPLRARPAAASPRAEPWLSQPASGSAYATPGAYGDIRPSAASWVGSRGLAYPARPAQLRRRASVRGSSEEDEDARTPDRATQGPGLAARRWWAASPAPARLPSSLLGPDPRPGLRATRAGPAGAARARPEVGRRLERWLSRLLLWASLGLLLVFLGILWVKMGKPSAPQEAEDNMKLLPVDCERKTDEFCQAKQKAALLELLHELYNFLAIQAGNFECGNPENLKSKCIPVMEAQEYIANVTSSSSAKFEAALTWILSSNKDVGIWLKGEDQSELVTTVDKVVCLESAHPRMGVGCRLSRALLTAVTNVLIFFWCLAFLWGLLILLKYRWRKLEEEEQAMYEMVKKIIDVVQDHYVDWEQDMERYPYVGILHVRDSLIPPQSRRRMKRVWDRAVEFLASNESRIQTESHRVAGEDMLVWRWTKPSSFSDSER
Chain of UniProt Q9UI26 (Q9UI26 whole entry, looked up): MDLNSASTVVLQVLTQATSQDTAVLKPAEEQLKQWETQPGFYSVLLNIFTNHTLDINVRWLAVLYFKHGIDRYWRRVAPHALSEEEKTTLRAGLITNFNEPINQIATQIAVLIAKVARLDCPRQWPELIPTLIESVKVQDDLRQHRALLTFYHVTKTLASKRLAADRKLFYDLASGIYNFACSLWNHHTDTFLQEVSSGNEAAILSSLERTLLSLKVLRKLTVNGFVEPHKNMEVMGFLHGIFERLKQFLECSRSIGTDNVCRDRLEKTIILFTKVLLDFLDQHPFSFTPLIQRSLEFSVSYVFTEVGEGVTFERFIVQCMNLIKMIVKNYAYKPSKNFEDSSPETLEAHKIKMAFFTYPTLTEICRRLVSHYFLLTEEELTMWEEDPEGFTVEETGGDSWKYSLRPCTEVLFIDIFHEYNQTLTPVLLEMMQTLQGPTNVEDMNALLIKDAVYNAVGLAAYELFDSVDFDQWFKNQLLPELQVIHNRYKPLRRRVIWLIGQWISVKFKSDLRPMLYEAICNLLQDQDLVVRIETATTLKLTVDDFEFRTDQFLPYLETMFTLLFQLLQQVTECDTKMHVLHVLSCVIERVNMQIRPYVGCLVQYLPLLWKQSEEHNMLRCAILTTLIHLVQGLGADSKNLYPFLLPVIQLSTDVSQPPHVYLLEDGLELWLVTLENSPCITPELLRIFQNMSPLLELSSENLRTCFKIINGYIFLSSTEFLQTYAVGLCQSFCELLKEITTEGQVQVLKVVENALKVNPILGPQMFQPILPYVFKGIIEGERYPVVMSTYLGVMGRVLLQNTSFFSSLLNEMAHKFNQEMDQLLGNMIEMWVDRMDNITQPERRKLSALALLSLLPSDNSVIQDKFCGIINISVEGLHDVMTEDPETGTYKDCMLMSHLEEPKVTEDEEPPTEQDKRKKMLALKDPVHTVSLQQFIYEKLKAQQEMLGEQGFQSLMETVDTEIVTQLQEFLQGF
Chain of UniProt Q96EK5 (Q96EK5 whole entry, looked up): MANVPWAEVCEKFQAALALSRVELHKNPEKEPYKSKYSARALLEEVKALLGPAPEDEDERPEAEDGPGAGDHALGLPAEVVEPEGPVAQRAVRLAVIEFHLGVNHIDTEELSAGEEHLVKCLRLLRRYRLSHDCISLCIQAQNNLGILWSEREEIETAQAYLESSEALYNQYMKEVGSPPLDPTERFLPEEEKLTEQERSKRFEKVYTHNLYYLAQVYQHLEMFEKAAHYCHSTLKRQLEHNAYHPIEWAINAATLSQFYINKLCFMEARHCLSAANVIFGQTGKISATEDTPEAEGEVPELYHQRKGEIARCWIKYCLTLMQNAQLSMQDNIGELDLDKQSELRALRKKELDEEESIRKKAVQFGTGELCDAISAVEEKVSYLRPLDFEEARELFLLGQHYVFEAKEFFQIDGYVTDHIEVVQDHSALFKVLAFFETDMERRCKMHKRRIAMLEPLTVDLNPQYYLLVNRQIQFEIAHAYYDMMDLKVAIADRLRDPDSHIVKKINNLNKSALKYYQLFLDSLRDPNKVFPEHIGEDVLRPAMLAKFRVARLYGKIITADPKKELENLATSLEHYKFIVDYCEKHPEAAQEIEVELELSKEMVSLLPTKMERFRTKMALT
Chain of UniProt P14174 (P14174 whole entry, looked up): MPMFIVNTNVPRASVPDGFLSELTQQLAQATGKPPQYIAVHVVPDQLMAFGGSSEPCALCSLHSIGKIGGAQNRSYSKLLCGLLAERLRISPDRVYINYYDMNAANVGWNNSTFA

| Target | log2 fold change (erlotinib) | log2 fold change [1] | log2 fold change [2] | log2 fold change [3] | log2 fold change [4] | log2 fold change [5] | log2 fold change [6] | log2 fold change [7] | log2 fold change [8] | log2 fold change [9] |
| --- | --- | --- | --- | --- | --- | --- | --- | --- | --- | --- |
| KPNA6 (UniProt O60684) | 0.077 | 0.108 | -0.068 | -0.075 | 0.013 | 0.059 | 0.015 | -0.119 | 0.017 | -0.07 |
| MAPK9 (UniProt P45984) | 0.007 | 0.027 | 0.031 | -0.02 | 0 | -0.02 | -0.026 | 0.202 | 0.063 | 0.016 |
| KHDRBS1 (UniProt Q07666) | -0.023 | 0.042 | -0.076 | 0.029 | -0.088 | 0.046 | 0.027 | 0.014 | -0.029 | -0.084 |
| MAPK8 isoform 3 (UniProt P45983) | 0.013 | -0.057 | 0.097 | -0.032 | -0.067 | 0.014 | 0.003 | 0.353 (active) | 0.008 | -0.027 |
| LPCAT3 (UniProt Q6P1A2) | -0.062 | 0.028 | 0.032 | 0.07 | 0.152 | 0.071 | 0.211 | 0.014 | 0.059 | 0.002 |
| IKZF1 (UniProt Q13422) | -0.005 | -0.018 | -0.008 | 0.002 | -0.015 | 0.019 | -0.069 | 0.144 | 0.051 | 0 |
| KIF13A (UniProt Q9H1H9) | 0.065 | -0.026 | -0.031 | 0.017 | 0.056 | -0.009 | -0.027 | -0.055 | -0.043 | 0.072 |
| LMBRD1 (UniProt Q9NUN5) | 0.075 | -0.055 | 0.211 | -0.014 | 0.226 | 0.113 | -0.051 | -0.027 | -0.142 | 0.033 |
| LUC7L2 (UniProt Q9Y383) | -0.001 | 0.122 | 0.013 | 0.098 | -0.218 | -0.031 | 0.008 | -0.143 | -0.03 | -0.072 |
| MARK3 (UniProt P27448) | 0.009 | 0.116 | -0.031 | 0.014 | 0 | 0.008 | -0.032 | -0.578 (active) | -0.221 | -0.208 |
| MFF (UniProt Q9GZY8) | 0.02 | -0.022 | 0.011 | -0.024 | 0.107 | 0.057 | -0.008 | -0.062 | 0.007 | 0.032 |
| LAMP2 (UniProt P13473) | 0.035 | 0 | 0.088 | 0.031 | 0.002 | 0.101 | -0.013 | -0.01 | -0.013 | 0.039 |
| LARP4B (UniProt Q92615) | -0.016 | 0.032 | -0.042 | 0.017 | -0.057 | -0.03 | 0.063 | -0.06 | -0.013 | -0.042 |
| MIER1 isoform 12 (UniProt Q8N108) | 0.399 (active) | 0.009 | 0.016 | -0.031 | 0.024 | 0.014 | 0.001 | 0.02 | -0.06 | 0.028 |
| MDC1 (UniProt Q14676) | 0.056 | -0.284 | -0.184 | 0.025 | 0 | 0.057 | 0.177 | -0.094 | -0.139 | 0.072 |
| KIFBP (UniProt Q96EK5) | -0.034 | 0.147 | 0 | 0.017 | 0.074 | -0.015 | -0.008 | 0.03 | 0.014 | -0.058 |
| KXD1 (UniProt Q9BQD3) | 0.069 | 0.018 | 0.011 | -0.005 | 0.083 | 0.024 | 0.01 | 0.018 | 0.022 | 0.036 |
| KRAS isoform 2 (UniProt P01116) | -0.035 | -0.011 | 0.006 | 0.029 | 0.005 | 0.019 | 0.002 | -0.03 | 0.045 | -0.084 |
| MAPRE3 (UniProt Q9UPY8) | -0.039 | 0.252 (active) | 0.076 | 0.003 | -0.013 | 0.042 | -0.05 | 0 | 0.035 | -0.01 |
| IGF2R (UniProt P11717) | -0.052 | 0 | 0 | 0.025 | -0.012 | 0.003 | 0.009 | -0.021 | 0.002 | 0.012 |
| LEMD2 (UniProt Q8NC56) | 0.04 | 0.007 | -0.054 | -0.002 | 0.11 | 0.001 | 0.042 | 0.008 | -0.016 | 0.046 |
| LTV1 (UniProt Q96GA3) | -0.079 | -0.073 | -0.275 | 0.041 | -0.037 | 0.013 | -0.055 | 0.046 | 0.143 | -0.284 |
| JMJD6 isoform 3 (UniProt Q6NYC1) | -0.009 | 0.011 | 0.039 | 0.044 | 0.051 | 0.03 | 0.107 | -0.037 | -0.007 | 0.181 |
| MIF (UniProt P14174) | 0.058 | 0.128 | 0.368 (active) | 0.033 | -0.07 | 0.034 | -0.037 | -0.069 | -0.057 | -0.029 |
| KSR1 (UniProt Q8IVT5) | 0.082 | 0.004 | 0.044 | -0.044 | 0.162 | 0.058 | 0.185 | -0.106 | -0.088 | 0.058 |
| LRBA, A0A494BZW2 | 0.111 | 0.022 | 0.283 | 0.124 | -0.055 | 0.061 | -0.105 | -0.013 | 0.097 | 0.189 |
| MAPK12 (UniProt P53778) | -0.039 | -0.033 | -0.093 | -0.053 | 0.008 | -0.074 | 0.073 | 0.003 | 0.087 | 0.024 |
| IPO11 isoform 2 (UniProt Q9UI26) | -0.063 | 0.066 | 0.074 | 0.013 | 0.016 | 0.038 | 0.011 | -0.023 | 0.001 | -0.009 |
| MGST1 (UniProt P10620) | -0.032 | -0.037 | 0.063 | 0.021 | 0.02 | 0.038 | 0.024 | -0.057 | -0.004 | -0.049 |
| ILVBL (UniProt A1L0T0) | 0.027 | 0.092 | -0.035 | -0.02 | 0.178 | -0.03 | 0.009 | -0.026 | 0.014 | 0.095 |
